Sampled rows, rich in hits. Any-hit rate of the full collection: about 1%.
S1P4 agonist – activates the human S1P4 receptor; S1P4-expressing cell line, agonist reporter assay; activation, % at 4.98 µM; 220,000 tested, 0.35% active; O95977; AID 1509; in the data active = activation above about 11%;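 note: 0% = DMSO vehicle and 100% = reference agonist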
Target sequence (O95977 whole entry, looked up): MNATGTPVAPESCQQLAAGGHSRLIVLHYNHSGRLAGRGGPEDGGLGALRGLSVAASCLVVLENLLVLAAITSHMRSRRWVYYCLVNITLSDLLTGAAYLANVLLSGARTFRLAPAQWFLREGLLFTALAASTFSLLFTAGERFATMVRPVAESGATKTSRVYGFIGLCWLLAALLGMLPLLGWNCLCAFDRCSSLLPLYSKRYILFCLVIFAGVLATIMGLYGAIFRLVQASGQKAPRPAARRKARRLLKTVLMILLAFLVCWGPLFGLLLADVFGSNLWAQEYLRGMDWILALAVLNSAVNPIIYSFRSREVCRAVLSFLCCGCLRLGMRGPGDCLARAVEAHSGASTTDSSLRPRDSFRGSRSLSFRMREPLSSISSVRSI
S1P4 antag – human S1P4 receptor antagonism; S1P4-expressing cells, antagonist mode, reporter read-out; 220,000 tested, 0.26% active; inhibition, % at 4.98 µM; O95977; in the data active = inhibition above about 29%;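 note: 0% = wells stimulated with agonist and 100% = vehicle wells without agonist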
L929 necroptosis – blocks zVAD induced death of L929 cells. L929 zVAD necroptosis rescue, ATP luminescence, 24 h; with zVAD 60 µM. viability rescue, % at 10 µM. 220,000 tested, 0.38% active;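 active = activation, scaled between plate controls, above about 75%, limit read from the data; inactive = activation under that limit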;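 note: 0% = zVAD with DMSO and 100% = DMSO alone without zVAD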
HSV replic up – increases HSV replication in cells; HSV replication augmentation in cells, fold increase; maximum fold increase; 220,000 tested, 0.005% active; AID 1956; in the data active = maximum fold increase above about 1.5; tested in PC3 cells
TNF death inh – blocks TNF-alpha induced death of Jurkat FADD-/- cells; Jurkat FADD-/- TNF necroptosis rescue, ATP luminescence, 24 h; 0 = TNF only, 100 = no-TNF cells; activation (protection from cell death), % at 10 µM; 220,000 tested, 0.068% active; AID 463075;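 active = activation, meaning protection from cell death, of at least 50% relative to plate controls; inactive = activation below 50%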;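 note: necroptosis triggered by 40 ng/mL TNF-alpha added together with compound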
Hsp70 activator – transcriptional activators of Hsp70 | HeLa Hsp70 promoter luciferase reporter, luminescence; scaled: vehicle 0, proteasome-inhibitor control 100% | activation, % at 10 µM | AID 1203 | 200,000 tested, 0.04% active;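 active = activation above the mean across all tested compounds plus 3 SD, cutoff set per campaign, cut at about 5.5% in these data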;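 note: 100% = MG132 at 30 µM as the positive control and 0% = DMSO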
zVAD death conf – confirmed blocker of zVAD induced death in L929 cells. shares compounds with L929 necroptosis. L929 zVAD-induced necroptosis rescue, ATP luminescence, 24 h. activation (protection from necroptosis), % at 10 µM. 760 tested, 16% active;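 active = mean protection from necroptosis of at least 50% over duplicate tests; inactive = mean protection below 50%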;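 note: 0% = cells with zVAD alone and 100% = vehicle cells without zVAD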
* marks the source's active call; other numbers are inactive results.

O=C(CCNc1n[nH]c(=O)[nH]c1=O)N/N=C\c1cccc(OCc2ccccc2)c1 was read as S1P4 agonist 1.5, S1P4 antag 4.3, L929 necroptosis 3.1, HSV replic up inactive, TNF death inh 8.7 and Hsp70 activator 0.0.
`CCOC(=O)c1ccc2[nH]c3c(c2c1)CCCC3C(=O)OCC` (stereo not drawn) gave S1P4 agonist -1.3, S1P4 antag 1.6, L929 necroptosis 75.3*, HSV replic up inactive, TNF death inh 2.8, Hsp70 activator 0.1 and zVAD death conf 29.3.
Nc1nnc(SCC(=O)OCC(=O)Nc2ccc(Br)cc2F)s1 was read as S1P4 agonist 3.1, S1P4 antag -28.4, L929 necroptosis 1.9, HSV replic up inactive, TNF death inh 1.2 and Hsp70 activator -0.3.
For COc1cc(CO)ccc1OCC(=O)Nc1ccc(Br)cc1 the results were S1P4 agonist 0.9, S1P4 antag -19.4, L929 necroptosis 76.0*, HSV replic up inactive, TNF death inh 1.3, Hsp70 activator 0.4 and zVAD death conf 0.4.
For CCOc1ccc(NC(=O)CCC(=O)NNC(=O)COc2ccccc2C)cc1 the results were S1P4 agonist -0.5, S1P4 antag -1.1, L929 necroptosis 2.1, HSV replic up inactive, TNF death inh 1.3 and Hsp70 activator -0.2.
O=c1oc2ccccc2n1CSC1=NCCS1 was read as S1P4 agonist -0.5, S1P4 antag 6.8, L929 necroptosis 100.9*, HSV replic up inactive, TNF death inh 61.0*, Hsp70 activator -0.4 and zVAD death conf 1.3.
Screening c1cncc(-c2nc(NCCCn3ccnc3)c3ccccc3n2)c1 returned S1P4 agonist 0.2, S1P4 antag -0.3, L929 necroptosis 75.1*, HSV replic up inactive, TNF death inh 1.1, Hsp70 activator -0.2 and zVAD death conf 32.4.
COC(=O)CNC(=O)C1(C)C=CCN1C(=O)c1ccccc1 (stereo not drawn) was read as S1P4 agonist -0.2, S1P4 antag 9.2, L929 necroptosis 1.4, HSV replic up inactive, TNF death inh -0.1 and Hsp70 activator 0.6.
CC(=O)Nc1cc(-c2ccc(Cl)cc2)[nH]n1 was read as S1P4 agonist -2.5, S1P4 antag -2.4, L929 necroptosis 87.4*, HSV replic up inactive, TNF death inh 0.3, Hsp70 activator -0.1 and zVAD death conf 37.4.
For O=[N+]([O-])c1ncn(Cc2c(Cl)cccc2Cl)n1 the results were S1P4 agonist 0.9, S1P4 antag 9.5, L929 necroptosis 94.1*, HSV replic up inactive, TNF death inh 96.2*, Hsp70 activator -0.2 and zVAD death conf 3.5.
COCCCn1c(=O)/c(=C\c2ccccc2OC(F)F)s/c1=C(/C#N)C(=O)NCCOC was read as S1P4 agonist 1.1, S1P4 antag 4.1, L929 necroptosis 0.1, HSV replic up inactive and TNF death inh 1.2.
`O=C(Nc1ccc(Cl)cc1)N1N=CCC1c1ccccc1` (stereo not drawn) gave S1P4 agonist 0.3, S1P4 antag 7.4, L929 necroptosis 79.3*, HSV replic up inactive, TNF death inh 92.1* and zVAD death conf 25.1.
`O=C(CSc1nnnn1-c1ccc2c(c1)OCCO2)Nc1nc2c(s1)CCCC2` gave S1P4 agonist -0.3, S1P4 antag 5.6, L929 necroptosis 83.6*, HSV replic up inactive, TNF death inh 1.6, Hsp70 activator -0.2 and zVAD death conf 73.6*.
For N=c1nc(N)nc2n1NC(c1ccc(F)cc1)=CS2 the results were S1P4 agonist 0.7, S1P4 antag 22.2, L929 necroptosis 81.2*, HSV replic up inactive, TNF death inh 20.5, Hsp70 activator 0.4 and zVAD death conf 39.8.
`COC(=O)c1sc(S(=O)(=O)N2CCN(CCO)CC2)c(C(=O)OC)c1C` gave S1P4 agonist 0.0, S1P4 antag 0.4, L929 necroptosis 0.9, HSV replic up inactive, TNF death inh -0.2 and Hsp70 activator -0.3.
`NS(=O)(=O)c1cccc(NC(=O)Nc2ccc(Cl)cc2)c1` gave S1P4 agonist 1.6, S1P4 antag -8.0, L929 necroptosis 75.1*, HSV replic up inactive, TNF death inh 1.2 and zVAD death conf 3.4.
CCN(CC)Cc1cc2[nH]c3c4ccc(Cl)cc4ncc3c2cc1OC was read as S1P4 agonist 0.7, S1P4 antag 20.2, L929 necroptosis 80.9*, HSV replic up inactive, TNF death inh -28.6 and zVAD death conf 73.1*.

Compound activity: PubChem BioAssay, several laboratories
